# What was measured:
# Assay in all cases: PBM binding z-score (relative to random genomic background probes); higher = stronger binding; sequences stand for … in GC…GCGATTGACAGCGTAGAATGAAGG
# [1] = test system: FXR:RXRa (NR concentration 270 nM, RXRa partner concentration 90 nM)
# Method in brief: (§1)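 Custom Agilent 4×180K protein-binding microarrays carried double-stranded probes, each with a 34-nt variable region. These regions held direct-repeat seeds, single-nucleotide variants, half-site ablations and random human genomic background sequences. Ligand-free nuclear receptor dimers were incubated on the arrays for 1 h, antibodies against each partner (one per run) detected binding, and scanned fluorescence was regression-normalized. Binding z-scores take the random background probes as reference.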
# [2] = test system: LXRa:RXRa (NR concentration 270 nM, RXRa partner concentration 90 nM)
# Method in brief: as §1
# [3] = test system: LXRa homodimer (NR concentration 270 nM)
# Method in brief: as §1
# [4] = test system: LXRb:RXRa (NR concentration 270 nM, RXRa partner concentration 90 nM)
# Method in brief: as §1
# [5] = test system: LXRb homodimer (NR concentration 270 nM)
# Method in brief: as §1
# [6] = test system: PPARa:RXRa (NR concentration 270 nM, RXRa partner concentration 90 nM)
# Method in brief: as §1
# [7] = test system: PPARg:RXRa (NR concentration 180 nM, RXRa partner concentration 90 nM)
# Method in brief: as §1
# [8] = test system: PPARg:RXRa 270nM:90nM, anti-RXR (NR concentration 270 nM, RXRa partner concentration 90 nM)
# Method in brief: as §1
# [9] = test system: PPARg:RXRa 30nM:10nM, anti-RXR (NR concentration 30 nM, RXRa partner concentration 10 nM)
# Method in brief: as §1
# [10] = test system: PPARg:RXRa 90nM:30nM, anti-RXR (NR concentration 90 nM, RXRa partner concentration 30 nM)
# Method in brief: as §1
# [11] = test system: PPARg:RXRa DBDmut IVT, anti-RXR (DBD mutation: RXRa K156A/R161A, NR concentration 270 nM, RXRa partner concentration 90 nM)
# Method in brief: as §1
# [12] = test system: PPARg:RXRa IVT, anti-PPARg (NR concentration 270 nM, RXRa partner concentration 90 nM)
# Method in brief: as §1
# [13] = test system: PPARg DBDmut:RXRa IVT, anti-PPARg (DBD mutation: PPARg1 K132A/R137A, NR concentration 270 nM, RXRa partner concentration 90 nM)
# Method in brief: as §1
# [14] = test system: PPARg DBDmut IVT, anti-PPARg (DBD mutation: PPARg1 K132A/R137A, NR concentration 270 nM)
# Method in brief: as §1
# [15] = test system: PPARg homodimer (NR concentration 180 nM)
# Method in brief: as §1
# [16] = test system: PXR:RXRa (NR concentration 270 nM, RXRa partner concentration 90 nM)
# Method in brief: as §1
# [17] = test system: PXR homodimer (NR concentration 270 nM)
# Method in brief: as §1
# [18] = test system: RARa:RXR (NR concentration 270 nM, RXRa partner concentration 90 nM)
# Method in brief: as §1
# [19] = test system: RARa homodimer (NR concentration 270 nM)
# Method in brief: as §1
# [20] = test system: RARb:RXRa (NR concentration 270 nM, RXRa partner concentration 90 nM)
# Method in brief: as §1
Sequence,PBM binding z-score [1],PBM binding z-score [2],PBM binding z-score [3],PBM binding z-score [4],PBM binding z-score [5],PBM binding z-score [6],PBM binding z-score [7],PBM binding z-score [8],PBM binding z-score [9],PBM binding z-score [10],PBM binding z-score [11],PBM binding z-score [12],PBM binding z-score [13],PBM binding z-score [14],PBM binding z-score [15],PBM binding z-score [16],PBM binding z-score [17],PBM binding z-score [18],PBM binding z-score [19],PBM binding z-score [20]
ACAGACAGGTGAGTGAATGTAACTCAGCTGGACG,-0.0424,-0.166,-0.418,-0.486,-0.454,0.0946,0.779,-0.286,-0.216,-0.145,0.386,0.325,-0.206,-0.309,-0.0515,-0.136,0.0208,0.0204,-0.0735,0.384
CGTCCAAGGTCAGCACGTCAGTGAAAGCGACGTG,5.32,3.11,-0.0642,2.37,-0.16,4.23,2.38,2.91,0.448,1.36,2.18,2.13,0.0717,0.0669,1.85,2.31,0.247,3.39,0.134,4.89
ATCTCTAGGTTAGACTCAGTTCAGTGAAGAACGC,1,1.74,1.7,1.12,1.27,0.772,0.251,0.742,0.423,0.508,3.38,2.14,1.55,1.36,1.63,2.69,2.69,1.13,2.42,1.53
AGAACGAGGGCAATGAGTTGATAGCTCGGGTGGC,0.0898,-0.196,-0.745,-0.286,-0.548,1.23,1.03,0.695,-0.213,0.434,3.68,2.41,0.337,-0.763,-0.195,1.36,5.33,0.0914,-0.796,2.08
ACTAGTTGGTCAGATGAGGTCACACACAATTCGG,3.83,3.41,2.89,3.36,0.869,3.74,2.28,2.43,0.846,1.63,1.63,2.78,1.26,1.93,3.45,5.55,2.21,4.72,2.3,3.3
TCAGACAGGTGAAGGTAGCTCAGGTACGCAGTCG,0.513,0.567,-0.0814,0.434,-0.218,1.02,0.481,1.75,3.33,2.65,2.37,0.501,0.112,0.071,0.349,0.216,-0.0197,0.316,0.354,1.07
GGAACGAGGGCATTCGAGTTGATAGCTTGGCGAT,1.76,1.65,-0.471,0.207,-0.992,1.36,0.667,0.802,-0.342,0.275,3.44,2.2,-0.209,-0.379,-0.157,3.79,1.99,0.494,-1,1.87
GCTGCTAGGTCAACTGATGGTCAGCTATAGCTCG,4.54,3.25,0.314,2.01,0.25,3.81,2.88,3.13,0.633,2.16,5.21,4.3,-0.479,-0.34,1.51,1.3,-0.342,2.91,0.342,4.31
ATCTCTAGGTAAGACTCAGTTCAGTTAAGAACGC,0.593,0.555,0.553,0.321,1.02,0.229,0.0463,0.424,0.445,0.237,2.13,1.36,0.719,0.801,1.1,1.11,1.83,0.499,1.6,0.431
CGTCAAAGTTCAACTAAGGTAACGTGAAGCACGC,7.3,6.43,4.57,3.84,1.83,5.09,4.91,5.8,2.35,4.5,0.871,2.2,0.717,0.859,3.36,5.76,4.5,4.34,2.47,5.26
TACCCTAGGTCATGCGGGCCAGTATAGTGTCGGC,4.4,6.5,8.1,3.42,2.52,3.62,3.01,2.92,0.448,1.71,1.96,3.63,0.136,-0.0789,0.581,1.72,0.593,2.37,0.299,3.93
TCGAGTAGATTAGGGGCATTCAGAATGGCGTCGA,-0.41,-0.292,-0.833,0.457,-0.772,0.269,-0.0813,0.334,0.917,0.699,0.671,-0.44,-1.09,-1.25,-0.958,0.158,-0.306,-0.0495,-1.16,0.182
GCAGACCGGTGAAACGCAGGTAACTCAGGGTGGC,-0.668,-0.615,-0.629,-0.971,-1.86,-1.17,-0.0428,-1.18,-1.16,-1.16,-0.72,-0.532,-1.77,-1.81,-1.43,-0.781,-1.17,-0.497,-1.38,-0.191
GAGACAGGGTCAGCTAGAGGCCAGAGTATGGAAA,4.45,2.53,-0.421,2.21,-1.18,4.46,2.91,2.82,0.35,1.21,0.507,1.1,-0.524,-0.747,3.57,3.34,0.373,4.73,0.0826,4.09
CAGCCTAGGTCAGGGCAAGTATAGGAGGAACGTT,2.01,1.35,-0.33,0.587,-1.01,2.23,1.32,1.24,-0.349,0.306,1.79,2,-0.618,-1.17,0.755,0.56,-0.274,1.19,-0.273,3.7
TATCCTAGGTCATTCAGGGGCCAGTATAGAAAGC,5.25,5.67,4.76,3.96,4.11,4.18,3.29,3.8,1.64,3.05,4.17,4.85,1.68,2.21,3.21,3.08,0.861,3.84,1.26,4.08
ATATGTAGGTTATCGGGTCATTCACTTTGCGCAT,3.3,3.17,2.13,3.23,1.51,5.02,7.09,6.26,3.66,5.87,7.73,7.65,4.35,2.87,2.48,3.44,1.07,4.15,2.17,2.64
ATATGTAGGTTACACCCGGGTCATTCAGGCTATG,2.03,4.01,1.46,3.12,0.769,4.84,6.51,5.36,3.01,4.69,7.06,7.68,2.55,1.68,1.71,3.62,1.57,3.89,0.619,2.35
TGTCAAAGTTCAAAGGTAACTTAAGTATCCACAC,7.43,6.57,4.91,5.29,1.88,5.97,9.03,7.64,5.83,7.46,0.229,4.39,1.49,1.25,2.75,5.84,3.49,6.36,1.36,5.23
CATACTGGGCCATTCAGAGGTCATTGATCATATG,3.03,4.44,6.31,3.86,0.861,3.77,2.37,3.13,1.18,2.26,3.86,3.89,1.19,0.509,2.57,4.82,2.58,4.36,0.758,3.14
AGATGTAGGTTAGCTGGGGTCATTCAGACTAGGC,4.46,5.57,2.58,4.53,1.17,4.85,5.03,4.61,2.17,3.72,5.87,5.76,1.86,0.481,2.31,6.19,3.97,5.41,0.958,3
ACAGAAAGGTGATGAAGGTAACTCAGGCTATCAT,0.335,0.618,0.115,0.477,-0.456,1.51,1.02,1.12,0.27,0.787,0.962,1.45,0.665,0.683,0.688,0.335,0.0962,0.91,0.63,1.74
TGTCAAAGTTCAAAGGTAACGAAAGTATCCACAC,7.51,6.49,4.27,5.02,1.67,6.08,9.12,7.76,6.04,7.45,0.62,4.53,1.27,1.66,3.32,5.76,3.79,6.83,1.29,5.22
TCTACCAGGCCAGAGGGTCACTCAAGAGGTACGG,1.36,1.24,-0.237,1.38,-0.315,2.65,2.06,3.41,3.25,3.44,1.61,1.75,-0.383,-0.224,1.12,1.82,-0.126,2.67,0.116,2.51
ATCTCTCGGTAAAGATAGTTCAGTGAATGCAAAT,0.327,1.31,0.62,0.406,0.893,0.353,0.0238,0.0221,0.409,0.333,-0.304,0.216,0.814,0.624,1.08,0.754,0.572,0.965,1.32,0.868
ATATGTAGGTTAGATCCGGGTCATTCAGGCTATG,1.55,2.3,0.843,1.99,0.185,3.74,4.17,3.71,1.53,2.86,6.3,6.32,1.34,0.983,1.65,3.1,1.25,3.08,1.01,2.03

# From the supplement of paper PMC6555819
